According to PubChem BioAssay (NCATS):
Results filed as inconclusive are left out. Where a call stands in place of a potency, no number is given. The source made the active and inactive calls. Calls come from the whole dose curve; as a rule, active = well fitted curve in the direction sought with a large enough effect; inconclusive = small, poorly fitted or top-dose-only effect, or another doubt; inactive = no such curve, though single readings can be large; an effect the other way counts as inactive or inconclusive.

test: qHTS for Inhibitors of ATXN expression: Validation of Cytotoxic Assay (AID 588349); conditions: cytotoxicity counter-screen for ATXN expression inhibitors, cell viability; series mostly up to 57.1 µM
Outline: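 Toxicity of test compounds toward HEK293 cells is scored from cellular ATP content measured by CellTiter Glo. Cells receive titrated doses and incubate 72 hr at 37 degrees C beforehand.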
Potency is the fitted concentration of half-maximal effect.

Row | Structure (SMILES) | Potency
1 | C=CCN1CCC23c4c5ccc(O)c4O[C@H]2C(=O)CC[C@@]3(O)C1C5 (some centres undefined) | inactive
2 | C#CCN[C@H](C)Cc1ccccc1 | inactive
3 | Cc1sc2ccccc2c1CC1=NCCN1 | inactive
4 | Ic1ccccc1CNC1C2CCN(CC2)C1C(c1ccccc1)c1ccccc1 (centres undefined) | 25.1 µM (active)
5 | N[C@@H](CCl)C(=O)O | inactive
6 | CC(=O)NBr | inactive
7 | CCS(=O)(=O)Nc1cccc(C(=C2CCCCC2)c2cnc[nH]2)c1 | inactive
8 | OCc1cnc[nH]1 | inactive
9 | CN1CCc2cccc(Cl)c2CC1 | inactive
10 | NCCCP(=O)(O)O | inactive
11 | C[N+](C)(C)CC#CCOC(=O)Nc1cccc(Cl)c1 | inactive
12 | C[C@H](Cc1ccc2c(c1)OC(C(=O)O)(C(=O)O)O2)NC[C@H](O)c1cccc(Cl)c1 | inactive
13 | NNC(=O)c1ccc(O)cc1 | inactive
14 | N[C@@]1(C(=O)O)CC[C@@H](C(=O)O)C1 | inactive
15 | C[Se]C[C@H](N)C(=O)O | inactive
16 | CCCN(CCC)CCc1ccc(O)c(O)c1 | inactive
17 | COc1ccc2[nH]cc(CCN)c2c1 | inactive
18 | CCCN(CCC)[C@@H]1CCc2cccc(O)c2C1 | inactive
19 | NNC(N)=O | inactive
20 | Nc1ccc(CCN2CCN(c3cccc(C(F)(F)F)c3)CC2)cc1 | inactive
21 | NC(=O)c1ccc(OCC(O)CN2CC=C(c3ccc(F)cc3)CC2)cc1 (centres undefined) | inactive
22 | CCCCCCCCCCCCCC(=O)O[C@@H]1[C@@H](C)[C@@]2(O)[C@@H](C=C(CO)C[C@@]3(O)C(=O)C(C)=C[C@@H]23)C2C(C)(C)[C@@]21OC(C)=O (some centres undefined) | inactive
23 | NCC(CP(=O)(O)O)c1ccc(Cl)cc1 (centres undefined) | inactive
24 | NCC(O)c1cc(O)c(O)cc1F (centres undefined) | inactive
25 | C/C(O)=C(\C#N)C(=O)Nc1cc(Br)ccc1Br | inactive
26 | CC12NC(Cc3ccccc31)c1ccccc12 (centres undefined) | inactive
27 | C=CCN1CC[C@]23c4c5ccc(O)c4O[C@H]2/C(=N/NC(=O)c2ccccc2)CC[C@@]3(O)[C@H]1C5 | inactive
28 | COc1ccc2[nH]c3c(c2c1)CCNC3 | inactive
29 | CCOC(=O)c1ncn2c1[C@@H]1CCCN1C(=O)c1cc(OC)ccc1-2 | inactive
30 | CN(C(=O)Cc1ccc(Cl)c(Cl)c1)C(CN1CCCC1)c1cccc(OCC(=O)O)c1 (centres undefined) | inactive

test: qHTS for Inhibitors of ATXN expression: Validation (AID 588378); conditions: cell-based ATXN2 expression reporter assay, luminescence; series mostly up to 57.1 µM; note: nearly all actives have a fitted effect of over 75% in size
Outline: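 Luciferase luminescence (Bright-Glo) from an ATXN2-FFLuc HEK293 line after 24 h compound exposure at 37 °C, preceded by a CellTiter-Fluor fluorescence viability read. Serial dilutions of a reference ATXN2 inhibitor and a luciferase inhibitor served as controls.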

Row | Structure (SMILES) | Potency
31 | C=CCN1CCC23c4c5ccc(O)c4O[C@H]2C(=O)CC[C@@]3(O)C1C5 (some centres undefined) | inactive
32 | C#CCN[C@H](C)Cc1ccccc1 | inactive
33 | Ic1ccccc1CNC1C2CCN(CC2)C1C(c1ccccc1)c1ccccc1 (centres undefined) | 12.6 µM (active)
34 | N[C@@H](CCl)C(=O)O | inactive
35 | CC(=O)NBr | inactive
36 | Oc1ccc2c3c1O[C@H]1c4[nH]c5ccccc5c4C[C@@]4(O)C(C2)N(CC2CC2)CCC314 (some centres undefined) | 17.8 µM (active)
37 | CCS(=O)(=O)Nc1cccc(C(=C2CCCCC2)c2cnc[nH]2)c1 | inactive
38 | OCc1cnc[nH]1 | inactive
39 | NC(Cc1cc(O)c(O)cc1O)C(=O)O (centres undefined) | inactive
40 | CN1CCc2cccc(Cl)c2CC1 | inactive
41 | NCCCP(=O)(O)O | inactive
42 | C[N+](C)(C)CC#CCOC(=O)Nc1cccc(Cl)c1 | inactive
43 | C[C@H](Cc1ccc2c(c1)OC(C(=O)O)(C(=O)O)O2)NC[C@H](O)c1cccc(Cl)c1 | inactive
44 | NNC(=O)c1ccc(O)cc1 | inactive
45 | N[C@@]1(C(=O)O)CC[C@@H](C(=O)O)C1 | inactive
46 | CC1(C(=O)O)C2CCC(O2)C1(C)C(=O)O (centres undefined) | 7.94 µM (active)
47 | NC(=O)COc1c(F)cc(SCCNS(=O)(=O)c2ccccc2)cc1F | inactive

Row | Structure (SMILES) | Potency
48 | CCCN(CCC)CCc1ccc(O)c(O)c1 | inactive
49 | COc1ccc2[nH]cc(CCN)c2c1 | inactive
50 | C[C@H](N)CN1CCc2ccc(Br)cc21 | 15.8 µM (active)
51 | NC(N)=NOCC[C@H](N)C(=O)O | inactive
52 | CCCN(CCC)[C@@H]1CCc2cccc(O)c2C1 | inactive
53 | CC(Cc1ccc(OCC(=O)O)cc1)NCC(O)c1cccc(Cl)c1 (centres undefined) | inactive
54 | NNC(N)=O | inactive
55 | NC(=O)c1ccc(OCC(O)CN2CC=C(c3ccc(F)cc3)CC2)cc1 (centres undefined) | inactive
56 | CCCCCCCCCCCCCC(=O)O[C@@H]1[C@@H](C)[C@@]2(O)[C@@H](C=C(CO)C[C@@]3(O)C(=O)C(C)=C[C@@H]23)C2C(C)(C)[C@@]21OC(C)=O (some centres undefined) | inactive
57 | NCC(CP(=O)(O)O)c1ccc(Cl)cc1 (centres undefined) | inactive
58 | NCC(O)c1cc(O)c(O)cc1F (centres undefined) | inactive
59 | C/C(O)=C(\C#N)C(=O)Nc1cc(Br)ccc1Br | inactive
60 | CC12NC(Cc3ccccc31)c1ccccc12 (centres undefined) | inactive
61 | C=CCN1CC[C@]23c4c5ccc(O)c4O[C@H]2/C(=N/NC(=O)c2ccccc2)CC[C@@]3(O)[C@H]1C5 | inactive
62 | CCOC(=O)c1ncn2c1[C@@H]1CCCN1C(=O)c1cc(OC)ccc1-2 | inactive
63 | C[N+]1(C)CCN(c2ccccc2)CC1 | inactive
64 | CN(C(=O)Cc1ccc(Cl)c(Cl)c1)C(CN1CCCC1)c1cccc(OCC(=O)O)c1 (centres undefined) | inactive
